# According to PubChem BioAssay (NCI):
# Compounds without any hit were thinned out: in the full panel of roughly 79,000, 15% have a hit. A number with no mark means an inactive call. Active and inactive are the calls of the source. No stated cut-off is given here; in the data, active means growth inhibition above about 70%; inactive means the rest.
# How the values were obtained:
# [1] = NCI Yeast Anticancer Drug Screen. Data for the rad50 strain (AID 155);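 further: 0% = growth of vehicle-only cultures of the same strain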; details: S. cerevisiae rad50 strain growth inhibition; at 50.0 µM; stronger effect = higher value
# How it was run: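 DNA repair mutant yeast, compound exposure, growth read-out; inhibition is taken relative to vehicle.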
# [2] = NCI Yeast Anticancer Drug Screen. Data for the mec2-1 strain (AID 157); details: S. cerevisiae mec2-1 strain, at 50.0 µM, stronger effect = higher value
# How it was run: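 Yeast mec2-1 mutant treated with compound. Readout: growth inhibition vs vehicle controls.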
# [3] = NCI Yeast Anticancer Drug Screen. Data for the sgs1 mgt1 strain (AID 161);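 further: 0% = growth of cultures given vehicle only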; details: S. cerevisiae sgs1 mgt1 strain, at 50.0 µM, stronger effect = higher value
# How it was run: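 Genetically altered yeast, compound exposure, growth inhibition relative to vehicle.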
# [4] = NCI Yeast Anticancer Drug Screen. Data for the cln2 rad14 strain (AID 165);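 further: 0% = growth equal to vehicle treated cultures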; details: S. cerevisiae cln2 rad14 strain, at 50.0 µM, stronger effect = higher value
# How it was run: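 cln2 rad14 yeast strain; compound exposure; growth inhibition read vs vehicle controls.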
# [5] = NCI Yeast Anticancer Drug Screen. Data for the bub3 strain (AID 167); details: S. cerevisiae bub3 mutant strain, at 50.0 µM, stronger effect = higher value
# How it was run: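 In this screen, a yeast mutant lacking normal mitotic checkpoint function is challenged with compound. Relative growth versus vehicle gives the inhibition value.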
# [6] = NCI Yeast Anticancer Drug Screen. Data for the mlh1 rad18 strain (AID 175); details: S. cerevisiae mlh1 rad18 strain growth inhibition; at 50.0 µM; stronger effect = higher value
# How it was run: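 Yeast w/ defined DNA-repair lesions; compound exposure; growth vs vehicle controls → % inhibition.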
SMILES,growth inhibition [1],growth inhibition [2],growth inhibition [3],growth inhibition [4],growth inhibition [5],growth inhibition [6]
O=C(O)CNCP(=O)(O)O,-31.4%,-23.1%,-52.1%,-15.1%,-46.8%,-20%
CN(C)C(=O)N(CCCl)N=O,5.1%,-4.2%,1.45%,2.55%,13.1%,20.8%
Nc1c([N+](=O)[O-])cncc1[N+](=O)[O-],-30.6%,-4.15%,-14.3%,-40.6%,-41.9%,-6.8%
CC(=O)c1cccc(S(=O)(=O)F)c1,-9.7%,-11.3%,-3.25%,13%,-14.9%,-11.8%
Clc1cc[c]([Sb]2([c]3ccc(Cl)cc3)([c]3ccc(Cl)cc3)[O]C(C(Cl)(Cl)Cl)[O]2)cc1 (configuration not stated),98.3% (active),98.5% (active),98.2% (active),98.2% (active),97% (active),97.8% (active)
Cc1nc2ccccc2c(=O)n1-c1ccccc1Br,7.35%,-13.7%,-6.7%,12.4%,10.2%,2.2%
CCOC(=O)C1C(=O)NC2CCC(=O)CC21c1ccc2c(c1)OCO2 (configuration not stated),10.7%,-9.5%,-1.8%,-3.55%,23.9%,11.2%
CN(C)CCCc1c[nH]c2ccccc12,-20.4%,-6.6%,-4.85%,-7.5%,-52.5%,8.25%
CCCCCCCC/C=C\CCCCCCCC(=O)OCC(COC(=O)CCCCCCC/C=C\CCCCCCCC)OC(=O)N(CCCl)CCCl,-29.2%,-9.25%,-18.4%,33.6%,-24.2%,5.45%
O=[N+]([O-])c1cccc(C(Cl)Cl)c1,30.5%,-4.7%,22.4%,22.1%,12.1%,-2.25%
O=[N+]([O-])c1cccc2cccnc12,-11.4%,-13.8%,6.75%,4.2%,0.4%,-1.75%
O=C1CCN(C2(c3ccccc3)CCCCC2)CC1,3.85%,-4.1%,3.55%,-5.1%,-8.85%,-1.35%
C#C[C@]1(O)CC[C@H]2[C@@H]3CCC4=C/C(=N/OC(=O)c5cccc6c(=O)c7ccccc7[nH]c56)CC[C@@H]4[C@H]3CC[C@@]21C,1.6%,-4.5%,11.3%,9.7%,-24.9%,-3.55%
CC1=CC2OC3CC4OC(=O)/C=C/C=C/C(=O)OCC/C(C)=C/C(=O)OCC2(CC1O)C4(C)C31CO1 (configuration not stated),92.3% (active),93.6% (active),93% (active),91.7% (active),91.8% (active),90.9% (active)
C=C1OC(OC)CC(N=[N+]=[N-])C1O (configuration not stated),-14.1%,-2.9%,-6.4%,-5.3%,2.45%,-15.6%
O=NN(c1ccccc1)c1ccccc1,12.2%,9.8%,-8.6%,-22.3%,-10.1%,34.5%
Fc1cccc2cc3cccc[n+]3cc12,5.6%,6.65%,3.55%,-36.3%,15.6%,-1.8%
N#Cc1cccnc1,4.75%,-4.15%,4.1%,5.6%,9.05%,2.75%
CC(=O)CP(=O)(O)O,23.3%,-11.6%,-0.15%,-55.9%,10.1%,-6.35%
CN(C)C(=O)CCCc1ccc(N(CCCl)CCCl)cc1,19.6%,-1.85%,5.3%,9.55%,-0.9%,9.6%
NCCCC(N)P(=O)(O)O (configuration not stated),12.3%,-1.6%,2.6%,-106%,1%,5.55%

SMILES,growth inhibition [1],growth inhibition [2],growth inhibition [3],growth inhibition [4],growth inhibition [5],growth inhibition [6]
C[C@]12CC[C@@H](OC(=O)N(CCCl)N=O)C[C@@H]1CC[C@@H]1[C@@H]2CC[C@]2(C)C(=O)CC[C@@H]12,1.55%,-3.4%,26.5%,-0.75%,13.2%,59.9%
CN(C)C1OCC(C)(C)CO1,-13.9%,-34.7%,-5.55%,12.3%,-18%,-7.1%
CCOC(=O)/C=C/CP(=O)(OCC)OCC,7.9%,-11.5%,15.2%,11.3%,9.55%,18.2%
COC(=O)C1=COC(C)[C@H]2CN3CCc4c([nH]c5cc(OC)ccc45)C3CC12 (some centres not stated),-0.6%,-9.95%,-7.65%,0.9%,-12.8%,-9.1%
CCNC1=C(N2CC2)C(=O)C(NCC)=C(N2CC2)C1=O,30.5%,15.7%,29.4%,8.1%,13.3%,18.7%
CNC(=O)CCl,5.65%,3.4%,-0.45%,-7.15%,-0.75%,6.4%
OCC1OC(n2nnc3cc(Cl)c(Cl)cc32)C(O)C1O (configuration not stated),7.3%,-0.8%,5.85%,11.3%,18.8%,21.7%
CC1=CC23C(COC(=O)C24CO4)C(C(=O)O)=CC3C1C (configuration not stated),-22.8%,-19.7%,-13.3%,27%,-8.95%,-5.7%
CC1(C)CC(N2CCCCC2)=CC(=[N+]2CCCCC2)C1,-6.55%,-2%,22.3%,0.1%,-5.85%,-10.6%
Nc1ccc(N)cc1,10.9%,25.8%,-23.7%,-7.4%,-5.9%,-1%
CC(C)(C)c1ccc2c(cc[n+]3ccccc23)c1,-9.05%,-6.85%,2.05%,4.05%,2.35%,-11.9%
CN(C)P(=O)(N(C)C)N(C)C (tested in a mixture with another compound),8.45%,-7%,3.65%,-21.1%,-31.6%,-14.3%
COc1cc(C2c3cc4c(cc3C(O)[C@H]3COC(=O)[C@@H]23)OCO4)cc(OC)c1O (some centres not stated),-36.4%,-28.7%,-28.8%,16.6%,6.55%,-7.9%
CN=c1ssc(/N=C(\SC)N(C)C)[n+]1C,-17.7%,-10.1%,-13.8%,-65.7%,-19.4%,3.05%
CCC(=O)c1ccc(N)cc1,7.95%,4.45%,2.15%,-26.4%,-4.8%,6.25%
N/C(=N/N=C/c1ccc(O)cc1)N[N+](=O)[O-],-2.4%,-29.6%,-14.3%,-31.5%,-6.75%,9%
COc1cc(C)c(OP(=O)(OC)OC)cc1C,15.3%,0.7%,13.6%,59.1%,1.7%,-0.65%
COc1cc(O)c([N+](=O)[O-])cc1[N+](=O)[O-],-6.4%,0.35%,-2.9%,0%,18.9%,5.05%
O=CC1(c2ccccc2)CCN(Cc2ccccc2)CC1,38.8%,-16.1%,45.1%,41.3%,38.1%,17.4%
CC(=O)c1ccc(Br)cc1,2%,-5.5%,-0.65%,8.7%,5.75%,1%
COc1ccc2c(c1O)C13C=C(OS(=O)(=O)c4ccc(C)cc4)C=CC1C(C2)N(C)CC3 (configuration not stated),40.3%,-4.2%,34.9%,13.9%,-1.85%,3.55%
